Among all 310,000 compounds or so, about 14,000 (4.5%) showed an effect of 50% or more. The effect is printed as a negative number. Many of the other results were omitted from the sample, so strong results are more common in it than they were.
Molecular target: human ether-à-go-go-related gene (hERG) potassium channel (human, UniProt Q12809)
Assay: primary screen, population patch clamp on CHO cells stably expressing hERG; higher = less effect of the substance
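Further: peak tail current of the secondary pulse compared with the same well before compound.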

Sequence of human ether-à-go-go-related gene (hERG) potassium channel (Q12809 whole entry, looked up): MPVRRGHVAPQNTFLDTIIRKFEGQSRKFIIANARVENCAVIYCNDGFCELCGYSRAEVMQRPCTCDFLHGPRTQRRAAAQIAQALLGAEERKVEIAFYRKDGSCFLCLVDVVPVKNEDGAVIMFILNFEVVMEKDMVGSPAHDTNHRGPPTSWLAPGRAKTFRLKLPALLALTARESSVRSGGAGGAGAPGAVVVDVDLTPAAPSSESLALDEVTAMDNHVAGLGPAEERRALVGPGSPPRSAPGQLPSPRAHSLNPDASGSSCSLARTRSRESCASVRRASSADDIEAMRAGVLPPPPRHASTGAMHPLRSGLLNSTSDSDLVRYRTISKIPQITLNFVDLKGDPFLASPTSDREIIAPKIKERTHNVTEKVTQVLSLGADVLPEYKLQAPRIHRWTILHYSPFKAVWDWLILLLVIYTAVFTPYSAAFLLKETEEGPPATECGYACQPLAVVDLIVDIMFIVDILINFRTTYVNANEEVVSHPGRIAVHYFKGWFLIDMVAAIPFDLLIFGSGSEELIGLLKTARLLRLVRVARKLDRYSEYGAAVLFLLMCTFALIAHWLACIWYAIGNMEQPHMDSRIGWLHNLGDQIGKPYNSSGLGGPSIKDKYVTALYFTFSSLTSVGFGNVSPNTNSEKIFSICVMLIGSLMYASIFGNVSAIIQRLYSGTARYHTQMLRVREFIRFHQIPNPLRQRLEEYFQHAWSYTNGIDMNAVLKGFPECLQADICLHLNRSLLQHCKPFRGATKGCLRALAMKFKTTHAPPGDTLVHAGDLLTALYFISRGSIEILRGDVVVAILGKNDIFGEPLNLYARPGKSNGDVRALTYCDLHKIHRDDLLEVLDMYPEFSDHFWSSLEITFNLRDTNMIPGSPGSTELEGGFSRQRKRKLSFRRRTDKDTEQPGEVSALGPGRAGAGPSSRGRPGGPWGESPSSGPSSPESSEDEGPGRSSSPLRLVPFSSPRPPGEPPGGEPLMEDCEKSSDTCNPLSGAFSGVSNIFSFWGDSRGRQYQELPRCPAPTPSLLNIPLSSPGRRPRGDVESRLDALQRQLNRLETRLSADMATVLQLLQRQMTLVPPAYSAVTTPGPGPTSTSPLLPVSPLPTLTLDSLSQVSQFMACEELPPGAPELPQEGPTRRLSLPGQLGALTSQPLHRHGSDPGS

Row | SMILES | hERG current change (%, negative = inhibition) at 10uM
1 | CCCN1CCC(=O)N(CCSc2ccc(NC(C)=O)cc2)CC1 | 6.8%
2 | Nn1c(SCC(=O)Nc2ccc(S(N)(=O)=O)cc2)nnc1C(F)(F)F | 0.037%
3 | CCC1(C)Cc2c(sc3nnn(CC(=O)Nc4cccc5ccccc45)c(=O)c23)CO1 (stereo not drawn) | 3.09%
4 | Cn1c(=O)c2c(nc3n2CCCN3CCc2ccccc2)n(C)c1=O | -1.45%
5 | CCN(Cc1ccccc1)C(=O)CN1C(=O)COc2ccc(S(=O)(=O)NC3CCCC3)cc21 | -54.2%
6 | Cc1ccc(C)c(S(=O)(=O)N2CCN(C(=O)c3ccc(N4CCCC4)c([N+](=O)[O-])c3)CC2)c1 | -9.46%
7 | CCC(C)NC(=O)COc1ccccc1[N+](=O)[O-] (stereo not drawn) | 16%
8 | CCC(C)C(NC=C1C(=O)OC(C)(C)OC1=O)C(=O)O (stereo not drawn) | -4.97%
9 | COc1ccc(Nc2nc(N3CCOCC3)nc(N3CCOCC3)n2)cc1 | 11.7%
10 | COc1ccc(CCNCC(O)COc2cccc(C(C)=O)c2)cc1OC.O=C(O)C(=O)O (stereo not drawn) | -0.028%
11 | O=C(Cc1ccccc1F)OCC(=O)N1CCN(C(=O)c2ccco2)CC1 | -22.6%
12 | CN(C)C1(CNC(=O)C2CCN(S(=O)(=O)c3cc(Cl)ccc3Cl)CC2)CCCCC1 | -64.1%
13 | O=C(O)c1ccccc1C(=O)Nn1cnnc1 | 10.6%
14 | CC(C)(C)NC(=O)c1ccc(COCC(F)(F)F)o1 | -4.16%
15 | O=C(Nc1ccc(NC(=O)C2CCCCC2)cn1)c1ccco1 | 4.68%
16 | CNC(=O)Nc1ccc(C2SCCS2)cc1 | 7.02%
17 | O=C(CN1C(=O)CC(c2ccco2)Sc2ccccc21)Nc1ccccc1F (stereo not drawn) | -39.3%
18 | Cc1ccc(NC(=O)c2ccccc2NS(=O)(=O)c2ccc(F)cc2)cc1S(=O)(=O)N1CCCCC1 | 3.17%
19 | Nn1c(SC/C=C/c2ccccc2)nnc1-c1ccncc1 | -8.06%
20 | Cc1[nH]c2ccccc2c1CN1CCc2ccccc2C1 | -12.9%
21 | CCN(CC)CCC(=O)N1c2ccccc2CCc2ccc(NC(=O)OC)cc21.Cl | -8.57%
22 | Nc1c(Cl)ncnc1NCCc1ccc(O)cc1 | 9.93%

Row | SMILES | hERG current change (%, negative = inhibition) at 10uM
23 | Cc1ccc(C(=O)N/C(=C\c2ccc(F)cc2)C(=O)NCCCn2ccnc2)cc1 | -77.5%
24 | CC(=O)Nc1cc(C(=O)N2CCC3(CC2)OCCO3)ccc1Sc1ccc(C)cc1 | -16%
25 | COc1cc(/C=C2/N=C(C3CCCCC3)OC2=O)cc(OC)c1OC | -17.5%
26 | CC(=O)N1CCN(CC(=O)Nc2ccc(C#N)c(Cl)c2)CC1 | -71.7%
27 | COC(=O)c1ccc(COc2ccc3ccc(=O)oc3c2)o1 | 8.66%
28 | Cc1ccc(-c2nn(-c3ccccc3)cc2C(=O)NCCCN2CCCC2=O)cc1 | -17.1%
29 | COc1cccc(CC2(CO)CCCN(Cc3ccccc3-c3ccco3)C2)c1 (stereo not drawn) | -75.8%
30 | CCN1CCc2nc3ccccc3c(C(=O)Nc3ccc(F)cc3)c2C1 | -74.5%
31 | c1ccc(CCn2nnnc2C(c2cccnc2)N2CCN(c3ccccc3)CC2)cc1 (stereo not drawn) | -47.6%
32 | CC(C)CNC(=O)C1CCN(S(=O)(=O)c2ccc(-n3cnnn3)cc2)CC1 | -55.3%
33 | CC(C)(C)OC(=O)N1CCC[C@H]1c1nnc(SCc2c(F)cccc2Cl)o1 | 2.16%
34 | CC1(C)Cc2c(cnn2-c2cccc(F)c2)C(NC(=O)Cn2cccn2)C1 (stereo not drawn) | -11.5%
35 | Cc1ccc2cc(CN(C)S(C)(=O)=O)c(=O)[nH]c2c1 | 26.9%
36 | CC(C)Oc1ccc(OCCCN2CCCCCC2)cc1.O=C(O)C(=O)O | -54.8%
37 | Cc1ccc(NC(=O)C(=S)NCc2ccco2)cc1 | 7.1%
38 | COc1ccccc1-n1cnc2cc(NS(=O)(=O)c3ccccc3)ccc21 | -57.5%
39 | Cc1cc(C)cc(-c2nnc(SCC(=O)NCc3cccs3)o2)c1 | 4.21%
40 | CCN(CC)c1ccc(N=Cc2c(O)n(-c3ccccc3C)c(=O)[nH]c2=O)cc1 | -29.2%
41 | CCCCCCn1c(N(CC)CC)nc2c1c(=O)[nH]c(=O)n2C | -63.6%
42 | CCC(C)NC(=O)COC(=O)c1cccnc1Nc1ccccc1F (stereo not drawn) | 8.21%
43 | Cc1ccccc1-c1nc(CN2CCCC(C(=O)NCCCN3CCOCC3)C2)c(C)o1 (stereo not drawn) | -7.84%
44 | O=C(CN1CCN(C(=O)c2ccco2)CC1)Nc1ccc(Br)cc1 | 5.38%

Row | SMILES | hERG current change (%, negative = inhibition) at 10uM
45 | O=C(Nc1cc2c(cc1Br)OCCO2)c1cccnc1 | 1.58%
46 | CC(C)C(c1nnnn1Cc1ccc2c(c1)OCO2)N1CCN(c2ccccc2)CC1 (stereo not drawn) | 23.1%
47 | Cc1cc(C)cc(N(C(C)C(=O)N2CCCCC2)S(C)(=O)=O)c1 (stereo not drawn) | 4.06%
48 | COc1ccc(CCNC(=O)c2cc3c(=O)n4cccc(C)c4nc3n(CCCN3CCOCC3)c2=N)cc1 | -76.2%
49 | C/C(=N/OC(=O)c1c(-c2ccccc2Cl)noc1C)c1cnccn1 | -7.04%
50 | CCN(CC)CCCN(Cc1cc2cc3c(cc2[nH]c1=O)OCCO3)C(=O)Nc1ccccc1 | -41.7%
51 | O=C(NCC1CC1)Nc1ccccc1F | 18.8%
52 | COc1ccc(CCNC(=O)C2Cc3ccccc3C(=O)O2)cc1 (stereo not drawn) | -1.35%
53 | CSc1ccc(CN2CCCCCC2)cc1 | -35%
54 | CC(C)c1ccc(S(=O)(=O)N2CCN(CC(=O)Nc3ccc4c(c3)OCO4)CC2)cc1 | -13.9%
55 | O=C(CN1C2CCCC1CC(NC(=O)c1ccco1)C2)Nc1ccccc1 (stereo not drawn) | -45.2%
56 | Cc1cc(=O)n(C2CCS(=O)(=O)C2)[nH]1 (stereo not drawn) | 14.7%
57 | O=C(c1cc(COc2ccc(-n3cncn3)cc2)on1)N1CCCC1 | -12%
58 | COC(=O)c1cc2oc3ccccc3c2n1Cc1ccccn1 | -8.74%
59 | O=C(O)CCCC(=O)N(Cc1ccccc1)Cc1ccccc1 | 30.4%
60 | O=C(Nc1ccc(-c2ccccc2)cc1)c1ccc2c(c1)S(=O)(=O)c1ccccc1C2=O | 7.7%
61 | O=C1CN(C(=O)COC(=O)Cc2ccsc2)c2ccccc2N1 | -4.05%
62 | CCCN(CC(=O)Nc1ccc(Cl)cc1Cl)C(=O)CC(NC(C)=O)c1ccccc1 (stereo not drawn) | 0.715%
63 | CCn1nc(C(=O)N2CCc3ccccc3C2)c2ccccc2c1=O | -13.6%
64 | CCC(=O)N1CCN(c2ccc(NC(=O)c3ccc4c(c3)OCO4)cc2)CC1 | -0.905%
65 | O=C(CNC(=S)N(CCCN1CCOCC1)Cc1cccs1)N1CCOCC1 | -9.74%
66 | Cc1ccc(OCC(=O)N2CCc3ccccc3C2)c(C)c1 | -16.1%

Row | SMILES | hERG current change (%, negative = inhibition) at 10uM
67 | COC(=O)Cc1[nH]nc2c1C(c1c[nH]c3ccccc13)C(C#N)=C(N)O2 (stereo not drawn) | 17.8%
68 | CCCCn1c(SCc2c(C)noc2C)nc2cc(S(N)(=O)=O)ccc21 | -43.1%
69 | CCC(=O)Nc1cccc(-c2nnc(-c3cccc(NC(=O)CC)c3)o2)c1 | 7.83%
70 | CCOC(=O)c1cccc(NC(=O)C2CCCO2)c1 (stereo not drawn) | 4.7%
71 | O=C(c1ccco1)N1CCN(C2CC(=O)N(c3ccc4c(c3)OCO4)C2=O)CC1 (stereo not drawn) | -16.8%
72 | Cc1cccc(N=c2oc3cc(O)ccc3cc2C(N)=O)c1 | -17.3%
73 | O=C(C1CCN(c2nc(-c3ccccc3)nc3c2CCC3)CC1)N1CCCC1 | -35.8%
74 | C/C(Cl)=C/Cn1c(SC(C)C)nc2c1c(=O)[nH]c(=O)n2C | -6.63%
75 | O=C(C[N+]1(CC#Cc2ccccc2)CCOCC1)c1ccccc1.[Br-] | 35.8%
76 | O=C(CN(Cc1ccc(Br)cc1)S(=O)(=O)c1ccccc1)NCc1ccncc1 | -68.8%
77 | COc1cc(CNCc2ccccn2)ccc1OCc1ccccc1Cl.Cl | -58.3%
78 | O=[N+]([O-])c1cccnc1S(=O)(=O)c1ccccc1 | 15.9%
79 | Cc1ccsc1CN(C)C(=O)C1CCC(=O)N(CCc2cccc(F)c2)C1 (stereo not drawn) | -35.9%
80 | O=C1c2ccccc2-c2c1cccc2C(=O)N1CCN(C(=O)c2ccco2)CC1 | -71.1%
81 | CCOC(=O)CSc1nnc(NC(=O)NC(C)C)s1 | 5.74%
82 | COc1cccc(C(=O)NNC(=O)c2ccccc2-n2cccc2)c1 | 34.4%
83 | CCCCNCC1C(Oc2ccc(Cl)cc2)C(=O)N1c1ccccc1C.Cl (stereo not drawn) | -65.9%
84 | COc1ccccc1C(=O)Nc1ccc(S(=O)(=O)N2CCc3ccccc32)cc1 | -77%
85 | O=S(=O)(NCc1ccccc1)c1ccc(-n2cccn2)cc1 | -16.6%
86 | COc1cc(CNc2ccc3[nH]c(=O)[nH]c3c2)cc(Cl)c1OCC(=O)NC(C)(C)C | 4.56%
87 | CCOC(=O)C(Sc1nnc(-c2ccncc2)o1)C(C)=O (stereo not drawn) | 27.7%
